PubChem BioAssay
Calls of active or inactive are those of the source.

Legend:
[1] = small molecules captured by biotinylated probe aFSTL3 – biochemical, small-molecule microarray, fluorescence 635/667, stem cell growth factor project, primary screen (AID 1064); settings: higher = more signal;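 further: measures binding of the biotinylated anti-FSTL3 antibody to printed compounds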
[2] = binders from COS7 lysate, DM2A8 probe, primary screen, torsin A project, cell lysate, small-molecule microarray, fluorescence 635/667 (AID 1065); settings: higher = more signal, COS7 lysate expressing mutant human TOR1A
[3] = small molecules captured by biotinylated probe aFGF2 – biochemical, small-molecule microarray, fluorescence 635/667, stem cell growth factor project, primary screen (AID 1067); settings: higher = more signal;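 further: measures binding of biotinylated aFGF2 protein to printed compounds on slides; z-score merges feature fluorescence and signal-to-noise across triplicate slides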
[4] = small molecules captured by biotinylated probe aFGF10 – biochemical, small-molecule microarray, fluorescence 635/667, stem cell growth factor project, primary screen (AID 1071); settings: higher = more signal;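 further: score merges 667 nm spot intensity and signal to noise from triplicate slides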
[5] = biological target: Neurogenic locus notch homolog protein 2 (Homo sapiens) (UniProt Q04721); assay: small molecules binding Notch2 protein – biochemical, small-molecule microarray, 635 nm fluorescence, stem cell growth factors, primary screen (AID 1073); settings: higher = more signal
[6] = biological target: Pro-neuregulin-1, membrane-bound isoform (Homo sapiens) (UniProt Q02297); assay: small molecules binding neuregulin-1 protein – biochemical, small-molecule microarray, fluorescence 635/667, psychiatric disease protein project, primary screen (AID 1075); settings: NRG1 binding, 635 nm fluorescence, higher = more signal;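 further: score combines 667 nm spot fluorescence with signal to noise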
[7] = system: Neuregulin-1 EGF-like domain; assay: small molecules binding NRG1 EGF domain – biochemical, small-molecule microarray, 635 nm fluorescence, primary screen (AID 1081); settings: higher = more signal;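 further: binding of the protein to compounds printed on small-molecule microarray slides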
[8] = FRG1 expression reporter modulators in myotubes – cell-based, C2C12 myotubes, firefly/Renilla luciferase, luminescence, FRG1 inhibition for FSHD, primary screen (AID 1084); settings: FRG1 promoter luciferase, higher = more signal, called active from +8 up or from −8 down
[9] = small molecules captured by biotinylated probe aFST – biochemical, small-molecule microarray, fluorescence 635/667, stem cell growth factor project, primary screen (AID 1086); settings: higher = more signal;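 further: score merges 667 nm fluorescence with signal-to-noise of each printed compound spot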
[10] = binders of probe aHhip on microarray, primary screen, stem cell growth factor project, biochemical, small-molecule microarray, fluorescence 635/667 (AID 1087); settings: higher = more signal;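 further: score merges spot fluorescence at 667nm with spot signal to noise ratio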

Sequence of Pro-neuregulin-1, membrane-bound isoform (Homo sapiens) (Q02297 whole entry, looked up, the tested form may be a part, canonical isoform): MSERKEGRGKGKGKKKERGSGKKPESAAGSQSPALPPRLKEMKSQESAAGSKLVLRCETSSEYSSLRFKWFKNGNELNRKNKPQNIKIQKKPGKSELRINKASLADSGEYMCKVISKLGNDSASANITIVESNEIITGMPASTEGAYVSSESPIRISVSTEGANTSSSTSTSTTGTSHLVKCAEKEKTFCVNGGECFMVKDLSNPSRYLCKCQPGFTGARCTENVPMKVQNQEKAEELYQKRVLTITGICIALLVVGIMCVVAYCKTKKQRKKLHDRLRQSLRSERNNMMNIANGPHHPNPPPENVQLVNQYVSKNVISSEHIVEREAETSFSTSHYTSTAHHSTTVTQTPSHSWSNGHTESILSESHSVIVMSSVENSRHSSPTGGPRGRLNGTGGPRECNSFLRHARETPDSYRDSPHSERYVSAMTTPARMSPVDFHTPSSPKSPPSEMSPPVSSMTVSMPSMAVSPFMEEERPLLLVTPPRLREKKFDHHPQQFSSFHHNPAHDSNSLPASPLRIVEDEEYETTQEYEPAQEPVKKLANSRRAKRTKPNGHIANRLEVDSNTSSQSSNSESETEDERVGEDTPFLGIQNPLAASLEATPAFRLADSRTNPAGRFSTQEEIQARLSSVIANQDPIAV
Sequence of Neurogenic locus notch homolog protein 2 (Homo sapiens) (Q04721 whole entry, looked up, canonical isoform): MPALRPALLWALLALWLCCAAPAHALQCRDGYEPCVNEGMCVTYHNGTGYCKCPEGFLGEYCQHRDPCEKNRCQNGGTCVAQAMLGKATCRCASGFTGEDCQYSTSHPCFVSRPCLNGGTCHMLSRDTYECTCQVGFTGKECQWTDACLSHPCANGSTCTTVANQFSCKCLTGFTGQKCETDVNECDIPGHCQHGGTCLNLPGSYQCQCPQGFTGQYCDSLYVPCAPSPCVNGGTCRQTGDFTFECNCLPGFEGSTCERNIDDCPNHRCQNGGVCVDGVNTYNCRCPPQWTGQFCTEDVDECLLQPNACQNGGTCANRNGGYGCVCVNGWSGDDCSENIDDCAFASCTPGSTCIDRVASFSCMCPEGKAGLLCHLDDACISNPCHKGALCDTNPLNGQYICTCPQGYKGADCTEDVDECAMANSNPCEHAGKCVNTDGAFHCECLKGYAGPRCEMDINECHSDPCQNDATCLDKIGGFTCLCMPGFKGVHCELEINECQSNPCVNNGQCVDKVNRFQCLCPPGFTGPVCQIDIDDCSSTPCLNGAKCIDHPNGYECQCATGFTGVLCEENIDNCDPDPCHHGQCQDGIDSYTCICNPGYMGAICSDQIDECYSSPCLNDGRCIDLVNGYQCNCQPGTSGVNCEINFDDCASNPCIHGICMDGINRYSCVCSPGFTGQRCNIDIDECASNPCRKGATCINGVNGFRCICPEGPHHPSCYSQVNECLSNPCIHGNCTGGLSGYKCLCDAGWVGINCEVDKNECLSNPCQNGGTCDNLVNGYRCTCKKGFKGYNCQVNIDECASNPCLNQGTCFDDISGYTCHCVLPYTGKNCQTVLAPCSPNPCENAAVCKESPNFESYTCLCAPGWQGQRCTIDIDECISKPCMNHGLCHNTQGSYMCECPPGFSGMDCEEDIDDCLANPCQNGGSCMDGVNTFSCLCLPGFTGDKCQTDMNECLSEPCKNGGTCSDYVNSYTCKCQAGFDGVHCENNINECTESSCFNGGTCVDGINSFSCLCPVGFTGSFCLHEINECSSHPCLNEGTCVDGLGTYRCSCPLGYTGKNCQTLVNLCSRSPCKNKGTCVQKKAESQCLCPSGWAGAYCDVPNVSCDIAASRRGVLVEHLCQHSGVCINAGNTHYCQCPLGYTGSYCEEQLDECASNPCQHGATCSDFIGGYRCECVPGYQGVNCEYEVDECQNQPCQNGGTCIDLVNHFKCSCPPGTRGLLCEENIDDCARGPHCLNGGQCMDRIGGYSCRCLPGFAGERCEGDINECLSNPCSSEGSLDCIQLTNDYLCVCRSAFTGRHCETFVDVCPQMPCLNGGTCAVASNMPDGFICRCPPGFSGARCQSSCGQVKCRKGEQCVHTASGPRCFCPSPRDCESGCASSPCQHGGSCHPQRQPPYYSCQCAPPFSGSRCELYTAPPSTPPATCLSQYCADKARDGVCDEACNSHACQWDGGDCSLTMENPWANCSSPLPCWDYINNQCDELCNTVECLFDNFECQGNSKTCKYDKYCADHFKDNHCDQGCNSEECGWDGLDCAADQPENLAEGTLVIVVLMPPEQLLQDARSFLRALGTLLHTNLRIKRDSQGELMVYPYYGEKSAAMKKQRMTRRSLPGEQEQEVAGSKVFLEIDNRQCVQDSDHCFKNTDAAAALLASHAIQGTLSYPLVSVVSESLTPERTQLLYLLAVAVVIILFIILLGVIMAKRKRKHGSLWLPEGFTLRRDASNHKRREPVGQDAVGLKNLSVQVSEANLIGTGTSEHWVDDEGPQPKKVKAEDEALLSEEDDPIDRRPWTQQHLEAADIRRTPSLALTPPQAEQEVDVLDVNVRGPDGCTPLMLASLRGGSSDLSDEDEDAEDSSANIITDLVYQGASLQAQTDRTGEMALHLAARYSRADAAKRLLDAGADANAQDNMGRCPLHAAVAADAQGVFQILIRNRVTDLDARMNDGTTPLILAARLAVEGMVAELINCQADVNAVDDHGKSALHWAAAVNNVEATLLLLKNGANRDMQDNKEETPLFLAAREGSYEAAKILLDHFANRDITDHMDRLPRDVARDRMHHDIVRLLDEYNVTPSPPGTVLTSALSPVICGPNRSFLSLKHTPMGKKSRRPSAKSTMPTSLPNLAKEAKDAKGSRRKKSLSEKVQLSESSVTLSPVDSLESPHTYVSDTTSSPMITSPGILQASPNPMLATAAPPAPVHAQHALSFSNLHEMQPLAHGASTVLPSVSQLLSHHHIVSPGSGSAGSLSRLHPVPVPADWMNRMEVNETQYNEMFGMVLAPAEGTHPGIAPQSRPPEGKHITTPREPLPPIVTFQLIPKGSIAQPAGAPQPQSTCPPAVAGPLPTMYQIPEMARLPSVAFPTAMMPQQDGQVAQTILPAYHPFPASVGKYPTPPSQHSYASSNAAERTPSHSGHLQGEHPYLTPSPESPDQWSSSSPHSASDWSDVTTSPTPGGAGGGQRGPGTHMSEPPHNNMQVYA

Compound | composite z-score [1] | composite z-score [2] | composite z-score [3] | composite z-score [4] | composite z-score [5] | composite z-score [6] | composite z-score [7] | z-score [8] | composite z-score [9] | composite z-score [10]
[N-]=[N+]=NCc1ccccc1[C@@H]1OC(c2ccc(OCCCO)cc2)=N[C@]1(CCS(=O)(=O)c1ccccc1)C(=O)N1CCOCC1 | 0.788 | 1.17 | 0.0332 | 0.89 | 1.64 | 1.48 | 1.29 | 0.291 (inactive) | 1.25 | -0.0296
CCOC(=O)[C@H]1C/C=C/C[C@H](C(=O)OCC)C(=O)O[C@H]2[C@@H](OC)O[C@H](CO)[C@@H](OC(=O)c3ccc(Br)cc3)[C@@H]2OC1=O | 0.0086 | 0.014 | -0.0459 | -0.0304 | -0.0686 | 0.132 | 0.517 | -0.0847 (inactive) | -0.0976 | 0.0566
COc1ccc(C(=O)Nc2ccc(CN3C(=O)[C@]4(O[C@H](CC(=O)N5CCC[C@H]5CO)[C@@H]([Si](C)(C)c5ccc(OC)cc5)[C@@H]4C)c4ccccc43)cc2)cc1 | -0.332 | 0.355 | -0.0715 | 0.656 | 0.351 | 1.42 | 1.31 | -1.54 (inactive) | -0.0939 | 0.0749
COC(=O)c1c2oc(c1C(=O)OC)C(=O)N[C@@H](C(C)C)Cn1cc(nn1)C1(CCCCC1)NC(=O)N[C@H](CO)CC2 | -0.458 | 0.104 | -0.124 | 0.471 | -0.178 | 0.356 | 0.859 | -0.965 (inactive) | -0.0464 | 0.0881
COCCCNC(=O)[C@@]1(Cc2ccccc2)N=C(c2ccc(OCCCO)cc2)O[C@H]1c1ccccc1CN=[N+]=[N-] | 0.988 | 1.35 | 0.0762 | 0.806 | 1.25 | 1.74 | 1.11 | -0.989 (inactive) | 1.54 | -0.194
COc1ccc(CCNC(=O)[C@@]2(C)c3ccccc3C(=O)N(c3ccc(C)cn3)[C@H]2c2ccc(CO)cc2)cc1 | -0.561 | -0.997 | -0.171 | -0.516 | -0.859 | 0.884 | 1.34 | 1.07 (inactive) | -0.389 | -0.13
C=CCNC(=O)[C@H]1[C@@H]2C(=O)O[C@@H](c3ccccc3)[C@@H](c3ccccc3)N2[C@@H](c2ccc(O)cc2)[C@]12C(=O)Nc1ccc(C#CCCO)cc12 | -0.107 | -1.51 | -0.122 | -0.0819 | -0.697 | 1.01 | 0.732 | -3.71 (inactive) | 0.33 | -0.0994
CN(C)CCCC[C@@H]1NC(=O)[C@H]2C[C@@H](C(=O)NCCCCCN)[C@@H](c3cccc(OCCO)c3)N2C1=O | 1.88 | 2.19 | 0.269 | 0.558 | 1.12 | 2.28 | 1.3 | -0.0269 (inactive) | 1.75 | 1.16
O=C1C2C=CC(C(O)c3cc(C(F)(F)F)cc(C(F)(F)F)c3)N(Nc3ccccc3)C2C(=O)N1c1ccccc1 (stereo not given) | 0.281 | 1.2 | -0.0064 | 0.35 | 0.649 | 1.8 | 1.12 | 0.995 (inactive) | 0.664 | -0.0994
COC(=O)[C@@]1(Cc2ccc(OC)cc2)[C@H]2c3cc(C(=O)N(C)C)n(Cc4ccc(C(F)(F)F)nc4)c3C[C@H]2CN1C(=O)c1ccccc1 | 0.125 | 0.114 | 0.0343 | 0.459 | 1.53 | 1.34 | 1.01 | 0.515 (inactive) | 0.597 | -0.0237
COCC(=C=CC[C@H](O)c1ccccc1OCCO)CCO | -0.2 | 0.32 | -0.0747 | 0.225 | -0.626 | 1.24 | 0.857 | 0.212 (inactive) | -0.0019 | 0.0373
COC(=O)c1c(CC[C@@H](CO)NC(=O)NCCc2c[nH]c3ccccc23)oc(C(=O)Cc2ccccc2)c1C(=O)OC | -0.379 | 0.488 | 0.0858 | 0.203 | 0.0378 | -0.0379 | 0.939 | 1.49 (inactive) | 0.224 | 0.0036
COCCOC(=O)N1C(=O)[C@@]2(c3cc(C#CCCO)ccc31)[C@H](c1ccc(O)cc1)N1[C@H](c3ccccc3)[C@H](c3ccccc3)OC(=O)[C@H]1[C@@H]2C(=O)N1CCN(c2ncccn2)CC1 | -0.788 | 0.325 | 0.005 | 0.792 | 1.44 | 1.49 | 1.24 | -0.606 (inactive) | 0.437 | 0.783
COC(=O)[C@@]1(Cc2ccccc2)[C@H]2c3cc(C(=O)N4CCCC4)n(Cc4c(CO)[nH]cc(C)c4=O)c3C[C@H]2CN1C(=O)c1ccccc1 | 1.13 | -0.0496 | 0.2 | 0.647 | 1.63 | 1.96 | 1.17 | 1.39 (inactive) | 0.915 | -0.121
C=CCNC(=O)[C@@H]1[C@H]2C(=O)O[C@H](c3ccccc3)[C@H](c3ccccc3)N2[C@H](c2ccc(OCCO)cc2)[C@@]12C(=O)N(C(=O)OCCOC)c1ccc(C#CCC(C(=O)OC)C(=O)OC)cc12 | -0.426 | 1.25 | 0.0408 | 1.05 | 1.1 | 1.48 | 1.12 | 1.26 (inactive) | 0.88 | 0.386
C=C[C@H](C)[C@@H](OC(=O)Nc1ccc(SC)cc1)c1ccc(O)c2ccccc12 | -0.151 | 0.152 | 0.0111 | 0.358 | 0.68 | 0.423 | 1.43 | 5.42 (inactive) | 0.455 | -0.0994
COc1ccc([Si](C)(C)[C@H]2[C@H](CCO)O[C@@]3(C(=O)N(Cc4ccccc4)c4ccc(N5CCCCC5=O)cc43)[C@@H]2C)cc1 | -0.347 | 0.455 | -0.0428 | 0.74 | 0.333 | 0.39 | 0.909 | -2.44 (inactive) | -0.227 | -0.0645
CC[C@@H]1C=C(C(=O)O)[C@H](c2ccc(C)cc2)N1S(=O)(=O)c1ccc(C)cc1 | -0.139 | 0.719 | -0.0246 | -0.256 | 1.1 | 0.929 | 1.29 | -0.143 (inactive) | 0.593 | 0.126
O=C1O[C@@H](c2ccccc2)[C@@H](c2ccccc2)N2[C@@H](c3ccc(OCCO)cc3)[C@]3(C(=O)Nc4ccc(C#CCCO)cc43)[C@@H](C(=O)NC[C@H](O)c3ccccc3)[C@H]12 | 0.193 | 0.458 | -0.0281 | 0.902 | 0.578 | 1.01 | 1.17 | -0.772 (inactive) | 0.456 | 0.0052
CN1C(=O)C2C=CC(C(O)c3ccc(F)cc3)N(N(c3ccccc3)c3ccccc3)C2C1=O (stereo not given) | 0.5 | -0.123 | -0.0446 | 0.122 | 0.822 | 1.28 | 1.03 | -0.368 (inactive) | 0.56 | -0.107
COc1ccc([C@H]2OC[C@@H]3CCC(=O)N32)cc1 | -0.136 | 0.428 | -0.169 | 0.733 | 0.471 | 0.0194 | 1.19 | 0.0543 (inactive) | 0.664 | -0.0581
COC(=O)c1c(CC[C@@H](CO)NC(=O)N[C@H](Cc2ccccc2)Cn2cc(-c3ccccn3)nn2)oc(C(C)=O)c1C(=O)OC | -0.241 | 0.0467 | -0.083 | 0.19 | -0.143 | 0.813 | 1.09 | -0.533 (inactive) | -0.217 | -0.271
CCCNC(=O)[C@@H]1c2ccccc2C(=O)N(Cc2ccccc2OC)[C@H]1c1ccc(CO)cc1 | -0.148 | 1.34 | -0.0058 | 0.479 | 0.901 | 1.66 | 0.977 | -2.3 (inactive) | 0.274 | -0.201
CCCCCCCCCCC(O)C1C=CC2C(=O)NC(=O)C2N1Nc1ccc(Cl)cc1Cl (stereo not given) | 0.133 | -1.22 | -0.0667 | 0.159 | -0.218 | 1.02 | 0.436 | 1.32 (inactive) | 0.0804 | -0.0237
COc1cc2c(cc1O)C(c1cccs1)N(Cc1ccc([N+](=O)[O-])o1)CC2 (stereo not given) | -0.116 | 1.85 | -0.0265 | 0.724 | 0.881 | 1.54 | 0.387 | -1.63 (inactive) | 0.583 | -0.0994
C=CCN1C(=O)[C@]2(O[C@H](CCO)[C@@H]([Si](C)(C)c3ccc(OC)cc3)[C@@H]2C)c2cc(N(C=O)c3ccccc3)ccc21 | 0.0147 | 0.109 | -0.0583 | 0.26 | 0.425 | 0.495 | 0.903 | -2.69 (inactive) | 0.359 | 0.0021
CC(C)[C@@H](C(=O)O)n1cc(C2(O)CCCCC2)nn1 | -0.401 | -0.938 | -0.183 | 0.78 | 0.63 | 0.394 | 0.451 | 0.356 (inactive) | 0.27 | -0.218
